In the antibiotic and cytotoxicity screens of Wong et al. (2023):
In all, about 39,000 compounds went through this assay and about 3,300 (8.5%) were called active. Many of the other results were omitted from the sample, so actives are more common in it than they were.

System: HepG2
Test: cytotoxicity call (relative viability < 0.9)
Details: 10 µM

SMILES | cytotoxicity call
Cc1ccc(NC(=O)CC(C)C)cc1 | inactive
C[C@H]1CN([C@@H](C)CO)C(=O)c2cc(NS(=O)(=O)c3cn(C)cn3)ccc2O[C@@H]1CN(C)CC1CC1 | inactive
O=C(O)CN(CCc1ccccc1)CC(=O)O | inactive
C[C@@H]1CN([C@@H](C)CO)C(=O)c2c(c3ccccc3n2C)-c2ccccc2CO[C@@H]1CN(C)Cc1ccc(O)cc1 | inactive
C[C@@H]1CCCCO[C@@H](CN(C)S(=O)(=O)c2ccc(F)cc2)[C@H](C)CN([C@H](C)CO)C(=O)c2cc(NC(=O)CCC(F)(F)F)ccc2O1 | inactive
C[C@@H]1CN([C@H](C)CO)C(=O)c2cccc(NS(=O)(=O)c3ccc(F)cc3)c2O[C@H]1CN(C)S(=O)(=O)c1cn(C)cn1 | inactive
O=C(O)C[C@H]1Oc2ccccc2NC1=O | inactive
C[C@@H]1CN([C@H](C)CO)C(=O)CCCn2nncc2CO[C@@H]1CN(C)C(=O)CCCN(C)C | inactive
C[C@@H]1CN([C@H](C)CO)C(=O)c2cc(NC(=O)Cc3cn(C)c4ccccc34)ccc2O[C@@H]1CN(C)Cc1ccc(C(F)(F)F)cc1 | active
C[C@H]1CCCCO[C@H](CN(C)C(=O)Nc2ccc(C(F)(F)F)cc2)[C@@H](C)CN([C@@H](C)CO)C(=O)c2cc(NC(=O)NC3CCCCC3)ccc2O1 | inactive
O=C(C[C@H]1CC[C@H]2[C@@H](COC[C@@H](O)CN2S(=O)(=O)c2ccc(F)cc2)O1)N[C@@H]1CCN(Cc2ccccc2)C1 | inactive
C[C@H]1CN([C@@H](C)CO)C(=O)c2cc(NC(=O)Cc3cn(C)c4ccccc34)ccc2O[C@@H]1CN(C)Cc1ccc(Cl)c(Cl)c1 | inactive
C[C@H]1CN([C@@H](C)CO)C(=O)c2cc(NC(=O)Nc3cccc4ccccc34)ccc2O[C@H]1CN(C)Cc1ccc(-c2ccccc2)cc1 | inactive
COc1ccc(NC(=O)Nc2cccc3c2O[C@H](CN(C)C(=O)Nc2ccc(C(F)(F)F)cc2)[C@@H](C)CN([C@@H](C)CO)C3=O)cc1 | inactive
C[C@@H]1CN([C@H](C)CO)C(=O)Cc2cc(NC(=O)Cc3ccccc3)ccc2O[C@@H]1CN(C)S(=O)(=O)c1ccc(F)cc1 | inactive
CCCNC(=O)N1C[C@@H](C)[C@@H](OC)CN(C)C(=O)c2cc(NS(=O)(=O)CC(F)(F)F)ccc2OC[C@H]1C | inactive
C[C@H](CO)N1C[C@H](C)[C@@H](CN(C)C(=O)Nc2cccc3ccccc23)Oc2ccc(NS(=O)(=O)c3cccs3)cc2CC1=O | inactive
COc1ccc(S(=O)(=O)N(C)C[C@@H]2OCCCC[C@H](C)Oc3ccc(NS(=O)(=O)c4ccc(Cl)cc4)cc3C(=O)N([C@H](C)CO)C[C@H]2C)cc1 | active
CCCCCCCCCCCCCCCC(=O)OCC=C(C)C=CC=C(C)C=CC1=C(C)CCCC1(C)C | inactive
CCSc1nc(-c2ccc(C)cc2)cc(C(F)(F)F)c1C#N | inactive
CCNC(=O)[C@H]1[C@H](CO)[C@H]2Cn3c(ccc(-c4cccc(OC)c4)c3=O)[C@H]2N1S(C)(=O)=O | inactive
C[C@H]1CN([C@@H](C)CO)C(=O)c2cccc(NS(=O)(=O)c3cccs3)c2O[C@@H]1CN(C)CC1CC1 | inactive
C[C@H](CO)N1C[C@H](C)[C@@H](CN(C)Cc2ccccc2)Oc2ccc(NC(=O)Cn3cnnn3)cc2C1=O | inactive
COc1cccc(S(=O)(=O)N(C)C[C@H]2Oc3ncc(C#CCC(C)C)cc3C(=O)N([C@@H](C)CO)C[C@@H]2C)c1 | inactive
CCC1(O)CC2CN(CCc3c([nH]c4ccccc34)C(C(=O)OC)(c3cc4c(cc3OC)N(C)C3C(O)(C(=O)OC)C(OC(C)=O)C5(CC)C=CCN6CCC43C65)C2)C1.O=S(=O)(O)O (stereo not given) | active

SMILES | cytotoxicity call
COCCOC(=O)N1C(=O)[C@@]2(c3cc(C#CCNC(N)=O)ccc31)[C@H](c1ccc(O)cc1)N1[C@H](c3ccccc3)[C@H](c3ccccc3)OC(=O)[C@H]1[C@@H]2C(=O)N1CCc2cc(OC)c(OC)cc2C1 | inactive
O=C(/C=C/c1ccc(O)c(O)c1)O[C@H]([C@H](OC(=O)/C=C/c1ccc(O)c(O)c1)[C@H](OC(=O)/C=C/c1ccc(O)c(O)c1)C(=O)O)[C@@H](OC(=O)/C=C/c1ccc(O)c(O)c1)C(=O)O | inactive
c1ccc(-n2ncc3c2ncn2nnnc32)cc1 | inactive
C[C@@H]1CN([C@H](C)CO)C(=O)c2cc(NS(=O)(=O)c3ccc(F)cc3)ccc2O[C@@H](C)CCCCO[C@H]1CN(C)CC1CCCCC1 | active
C[C@H]1CN([C@@H](C)CO)C(=O)c2cc(NC(=O)CCCN(C)C)ccc2O[C@@H]1CN(C)C(=O)Nc1ccccc1 | inactive
COC(=O)[C@H](Cc1ccccc1)N1CC2=C[C@H](C3CC3)n3c(=O)n(C)c(=O)n3[C@@H]2[C@H]1[C@H](O)Cc1ccccc1 | inactive
C[C@@H]1CN([C@@H](C)CO)C(=O)Cc2cc(NC(=O)Nc3ccc(F)cc3)ccc2O[C@@H]1CN(C)Cc1ccc(Cl)c(Cl)c1 | active
COS(=O)(=O)[O-].COc1cc(N)cn[n+]1-c1ccccc1 | active
O=C(C[C@@H]1C[C@@H]2c3cc(NS(=O)(=O)c4ccc(F)cc4)ccc3O[C@@H]2[C@@H](CO)O1)NCCN1CCCCC1 | inactive
C[C@@H]1CN([C@@H](C)CO)C(=O)c2cccc(NC(=O)Nc3ccc4c(c3)OCO4)c2O[C@@H]1CN(C)Cc1ccc(-c2ccccc2)cc1 | active
O=S(=O)(NCC[C@@H]1CC[C@H](NS(=O)(=O)c2ccccc2Cl)[C@H](CO)O1)c1ccc(F)cc1 | inactive
CCOC(=O)CCCCCC(=O)Nc1ccc2c(c1)C(=O)N([C@H](C)CO)C[C@@H](C)[C@@H](CN(C)S(=O)(=O)c1ccc(Cl)cc1)OCCCC[C@H](C)O2 | inactive
COc1ccc(-c2oc3cc(OC)c(OC)c(OC)c3c(=O)c2OC)cc1 | inactive
Nc1nc(S)c2nc[nH]c2n1 | active
C[C@@H]1CN([C@@H](C)CO)C(=O)CCCn2nncc2CO[C@H]1CN(C)C(=O)Nc1ccc(C(F)(F)F)cc1 | inactive
COc1ccc(NC(=O)Nc2ccc3c(c2)CC(=O)N([C@@H](C)CO)C[C@@H](C)[C@H](CN(C)Cc2ccc(-c4ccccc4)cc2)O3)cc1 | active
CC(C)Oc1ccccc1OCc1cnnn1CC(=O)NS(=O)(=O)c1ccccc1OC(F)(F)F | inactive
COC(=O)[C@H](Cc1ccccc1)N1C[C@](C)(OC(C)C)O[C@@H](CCn2cc(COc3ccccc3/C=C(C)/C=C/C(=O)NO)nn2)[C@@H]1/C=C/C1CC1 | inactive
Cc1noc(C)c1NC(=O)N(C)C[C@@H]1Oc2c(NC(=O)c3ccc(-c4nccs4)cc3)cccc2C(=O)N([C@@H](C)CO)C[C@@H]1C | inactive
NCCCN | inactive
C[C@@H]1CN([C@H](C)CO)C(=O)c2cc(NS(=O)(=O)c3ccccc3)ccc2O[C@@H]1CN(C)C(=O)Nc1cccc2ccccc12 | active
COc1ccc(S(=O)(=O)Nc2ccc3c(c2)C(=O)N([C@H](C)CO)C[C@H](C)[C@H](CN(C)Cc2ccc(C(=O)O)cc2)OCCCC[C@@H](C)O3)cc1 | inactive
COc1ccc(NC(=O)N(C)C[C@@H]2OCCCC[C@H](C)Oc3ccc(NC(=O)Nc4ccc5c(c4)OCO5)cc3C(=O)N([C@H](C)CO)C[C@@H]2C)cc1 | inactive
C[C@H](CO)N1C[C@H](C)[C@H](CN(C)C(=O)Cc2ccccc2)OCCCC[C@H](C)Oc2ccc(NC(=O)Nc3ccc4c(c3)OCO4)cc2C1=O | active
COc1ccc(NC(=O)Nc2cccc3c2O[C@H](CN(C)S(=O)(=O)c2cn(C)cn2)[C@H](C)CN([C@@H](C)CO)C3=O)cc1 | inactive

SMILES | cytotoxicity call
O=C1O[C@H](c2ccccc2)[C@H](c2ccccc2)N2[C@H]1[C@@H](C(=O)N1CCCCCCC1)[C@]1(C(=O)Nc3ccc(C#CCCO)cc31)[C@H]2c1ccc(OCCO)cc1 | inactive
O=C(C[C@@H]1CC[C@H]2[C@@H](COC[C@@H](O)CN2S(=O)(=O)c2cccc(Cl)c2)O1)NCc1ccc2c(c1)OCO2 | inactive
Cc1noc(C)c1S(=O)(=O)N(C)C[C@@H]1Oc2ccc(NS(=O)(=O)c3ccc(Cl)cc3)cc2CC(=O)N([C@@H](C)CO)C[C@@H]1C | inactive
C[C@@H]1CN([C@H](C)CO)C(=O)Cc2cc(NC(=O)C3CC3)ccc2O[C@H]1CN(C)Cc1ccc(C(=O)O)cc1 | inactive
C[C@@H]1CCCCO[C@H](CN(C)S(=O)(=O)c2ccccc2)[C@@H](C)CN([C@H](C)CO)C(=O)c2cc(NC(=O)Nc3ccccc3)ccc2O1 | inactive
CCS(=O)(=O)Nc1ccc2c(c1)C(=O)N(C)C[C@H](OC)[C@H](C)CN(CCC(F)(F)F)[C@@H](C)CO2 | inactive
C[C@H](CO)N1C[C@H](C)[C@H](CN(C)Cc2ccc(C(F)(F)F)cc2)OCCCC[C@H](C)Oc2ccc(N(C)C)cc2C1=O | inactive
C[C@H]1CN([C@@H](C)CO)C(=O)c2cc(NC(=O)Nc3ccc(C(F)(F)F)cc3)ccc2O[C@@H]1CN(C)CC1CCCCC1 | inactive
CC(=O)O[C@H]1CCS(=O)(=O)C1 | inactive
S=C1NCN(Cc2ccncc2)CN1 | inactive
O=C(Oc1ccc(C2CCCCC2)cc1)c1cccs1 | inactive
Cc1noc(C)c1S(=O)(=O)Nc1ccc2c(c1)C(=O)N([C@H](C)CO)C[C@@H](C)[C@@H](CN(C)Cc1ccc(C(F)(F)F)cc1)OCCCC[C@H](C)O2 | active
CCCC(=O)Nc1ccc(-c2nc3cc(C(C)C)ccc3o2)cc1 | inactive
C=CC[C@H](CC(=O)N(CCO)Cc1ccccc1)C(=O)N[C@@H](COC(=O)[C@@H](CC=C)Cc1ccc(F)cc1)Cc1c[nH]c2ccccc12 | active
COCC(=O)NCc1n[nH]c(=O)c2ccccc12 | inactive
CCCNC(=O)N[C@H]1CC[C@H](CC(=O)N2CCN(C)CC2)O[C@H]1CO | inactive
Cc1ccc(S(=O)(=O)Nc2ccc3c(c2)C(=O)N([C@@H](C)CO)C[C@H](C)[C@H](CN(C)Cc2ccncc2)OCCCC[C@H](C)O3)cc1 | inactive
CC(C)(C)NC(=O)N1CCC(CN)CC1 | inactive
Cc1noc(C)c1S(=O)(=O)Nc1ccc2c(c1)C(=O)N([C@H](C)CO)C[C@@H](C)[C@@H](CN(C)Cc1ccc(C(F)(F)F)cc1)OCCCC[C@@H](C)O2 | inactive
COc1ccc(N(C(=O)CCl)[C@@H](C(=O)NCCc2ccccc2)c2ccc(Cl)s2)cc1Cl | active
COc1ccc(S(=O)(=O)Nc2ccc3c(c2)C(=O)N([C@@H](C)CO)C[C@H](C)[C@H](CN(C)Cc2ccc4c(c2)OCO4)OCCCC[C@@H](C)O3)cc1 | inactive
Cn1ccnc1C(=O)NCc1cnc2n1CCNCC2 | inactive
COc1ccc2c3c(n(c2c1)C)[C@@H](CO)N(C[C@]13CCN(CC1)C(=O)Nc1cccc(c1)F)S(=O)(=O)C | inactive
C[C@H]1CN([C@@H](C)CO)C(=O)c2cc(NC(=O)c3ccncc3)ccc2O[C@@H]1CN(C)S(=O)(=O)c1cccs1 | inactive
C[C@H](CO)N1C[C@H](C)[C@H](CN(C)S(=O)(=O)c2cn(C)cn2)Oc2ccc(NS(=O)(=O)c3ccccc3)cc2C1=O | inactive
